# Measurements as given in PubChem BioAssay (NCI).
# Compounds without any hit were thinned out: in the full panel of roughly 83,000, 20% have a hit.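 Each cell line was grown in a 96-well plate and treated with one concentration of compound for 48 hours. Values below 10 were considered active.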 A number with no mark means an inactive call. Activity calls are given as the source filed them.
# Tested on: T-47D breast
# Assay: NCI-60 one-dose screen, 48 h (100 = growth as untreated, 0 = no growth, -100 = all killed)
# Settings: 10 µM unless noted
# Method: Growth inhibition of the T-47D human tumor cell line is measured as a screen for anti-cancer activity. Cells are grown in 96 well plates and exposed to the test compound for 48 hours. Compounds are tested at a single concentration, which is 10^-5 M for most compounds. The reported endpoint is percent growth (GI% or GIPRCNT), where numbers from 0 - 100% represent growth inhibition, and numbers from -100% - 0 represent cell death. For example, a value of 40 represents 60% growth inhibition. A value of 0 means no net growth occurred over the course of the experiment. A value of -40 indicates 40% of cells at the beginning of the experiment died by the end of the experiment. A value of -100 means all cells are dead at the end of the experiment.
# NCI-60 Human Tumor Cell Lines Screen was performed using the standard one-dose NCI protocol, which is described in more detail at https://dtp.cancer.gov/discovery_development/nci-60/default.htm.
# Compounds with GIPRCNT values below 10 were considered active. Activity score was based on GIPRCNT using the following formula: […]
# Score is 0 for GIPRCNT values of 100 or above, 50 for GIPRCNT values of 0, and 100 for GIPRCNT values of -100.
row,SMILES,growth
1,NNC(=O)c1nc(N)n(-c2ccc(S(N)(=O)=O)cc2)n1,93.5%
2,N#C/C(=C\c1ccc2c(c1)OCO2)n1nnc2cc(F)c(F)cc21,20.6%
3,Cc1cc(NCc2cc(Nc3ccnc4cc(Cl)ccc34)ccc2F)nc(Cl)n1,28%
4,Cc1cc(NCc2cc(Nc3ccnc4cc(Cl)ccc34)ccc2F)nc(N2CCSCC2)n1,-37.8% (active)
5,O=C(Nc1cccc(C(F)(F)F)c1)Nc1cccc(C(F)(F)F)c1,-4.96% (active)
6,COc1cc(C2NC(=O)c3ccccc3N2)ccc1OCCCCCOc1c(OC)cc(C2=NOC(c3cc(OC)c(OC)c(OC)c3)C2)cc1OC (stereo not given),39.8%
7,O=C(N/N=C/C=C/c1ccc([N+](=O)[O-])o1)c1cc2ccccc2cc1O,-65.5% (active)
8,Cc1c2c(c(C)c3c1oc1cc(O)ccc13)C(=O)N(CCN1CCCCC1)C2=O,91.1%
9,CC1=C(SCCC(=O)OC(C[Se]C2=C(C)C(=O)c3ccccc3C2=O)C(=O)NCCCCCC(=O)OCc2ccccc2)C(=O)c2ccccc2C1=O (stereo not given),49.9%
10,CC(CN1CCCCC1)C(=O)c1ccccc1 (stereo not given),99.2%
11,Cc1nn(-c2ccccc2)c(Oc2ccc(Cl)cc2)c1/C=N\N=c1/sc2ccccc2n1C,66.4%
12,Cc1nc2ccccc2c(/C=C/c2ccc(Cl)cc2)c1C(=O)/C=C/c1ccc(F)cc1,17.7%
13,C[C@H]1[C@H]2[C@H]3CC[C@@H]4[C@@]5(C)C/C(=C/c6cccnc6)C(=O)C(C)(C)[C@@H]5CC[C@@]4(C)[C@]3(C)CC[C@]23CO[C@]1(C)[C@@H](C(=O)/C=C\c1cccnc1)C3,24.6%
14,O=C(Nc1ccccc1-c1nc2ccccc2c(=O)[nH]1)c1cc2ccccc2[nH]1,70.1%
15,Cc1ccc(Cl)cc1NC(=O)c1cc2ccccc2cc1O,-12.1% (active)
16,O=c1oc2ccccc2c(Cl)c1Cl,43.1%
17,C=CC(=O)Nc1cccc(Oc2nccc(Nc3nnc(C4CC4)s3)n2)c1,95%
18,Cc1cccc(-c2nc(N(C)c3ccc4ncsc4c3)c3ccccc3n2)n1,60.6%
19,O=C1OC(c2nc3ccccc3s2)=C/C1=C\c1ccc(O)cc1,95.7%
20,CC(=O)OC1CCC2(C)C(=CC3C4CCC(=O)C4(C)CCC32)C1 (stereo not given),105%

row,SMILES,growth
1,COc1ccc2c(c1)C(=O)/C(=C/c1ccc(OCC(=O)Nc3nccs3)cc1)O2,75.2%
2,CCCCN(CCCC)CC(C)(C)C(O)c1ccc(OC)c2ccccc12 (stereo not given),52.9%
3,Cn1c2c(c3ccc(Cl)c(Cl)c31)C(C#N)C1(CCNCC1)NC2=O (stereo not given),46.8%
4,Cc1ccc(S(=O)(=O)NCC[C@@H]2C[C@H]2c2cc3ccccc3s2)cc1,77.9%
5,O=C(CSc1nnc(-c2ccc(NC(=O)c3cccnc3)cc2)o1)Nc1cccc(Br)c1,56.5%
6,CCc1ccccc1NC(=O)/C(C#N)=C/c1ccc(OC)cc1,88.7%
7,COc1ccc(N=Nc2ccc(O)c(=O)cc2)cc1,-0.237% (active)
8,COCN1CCC2N(COC)CCC3N(COC)CCC1N23 (stereo not given),99.6%
9,CCCCOc1nc2ccccc2cc1C1CNC(=O)c2ccccc2N1 (stereo not given),20.9%
10,COc1ccc(-c2cc(-c3ccc(Nc4nc(Nc5ccc(Cl)cc5)nc(Nc5ccc(Cl)cc5)n4)cc3)nc(N)c2C#N)cc1,3.86% (active)
11,O=S(=O)(NCCCNc1cc(-c2c(-c3cccc(O)c3)nc3sccn23)ccn1)c1cccc(Cl)c1,6.58% (active)
12,O=C1/C(=C/c2ccc(F)cc2)C=C(c2ccccc2)N1CCc1ccccc1,52.1%
13,Cc1ccc(C2SCC(=O)N2Cc2ccccc2)cc1 (stereo not given),95.2%
14,CCN1C(=O)N(CC)C2C1NN=c1s/c(=C\c3cccs3)c(=O)n12 (stereo not given),60.6%
15,N#Cc1c(-c2ccccn2)[nH]c(=S)[nH]c1=O,94.4%
16,O=C(CC(SCc1ccccc1)c1ccccc1)c1ccccc1 (stereo not given),74.7%
17,Nc1n[nH]c2cc(F)c([C@@H]3Nc4c(F)cc5[nH]ncc5c4[C@H]4C5CCC(C5)[C@@H]34)cc12 (stereo not given in full),83.8%
18,Cc1ccc(Nc2nc(N)nc(CSCC(=O)NN)n2)cc1,102%
19,COc1ccc(Cl)cc1NC(=O)C(Br)C(Br)C(=O)O (stereo not given),19.9%
20,CCCCCCCCCCN(CCCCCCCCCC)CC(=O)c1ccc2cc(Br)c3ccccc3c2c1,72.1%
